Results on 24 compounds are retold here after PubChem BioAssay (NCATS).

Assay [1] can be described thus: qHTS for differential inhibitors of proliferation of Plasmodium falciparum line D10 (AID 1877).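 Also: parasites grown with compound for 72 h before DNA staining.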 Also: potency is read from the fitted curve at half-maximal effect.
Assay [2] in a line: qHTS for differential inhibitors of proliferation of Plasmodium falciparum line Dd2 (AID 1882). Also: nearly all actives have a fitted effect of over 65% in size. Also: potency is read from the fitted curve at half-maximal effect. The note with it: Potency: Plasmodium falciparum Dd2 proliferation inhibition. Put shortly: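 RBC culture, 0.3% parasitemia / 2.5% Hct final; cpd added by pin tool in DMSO; 72 h, 37 C, 5% CO2; lysis buffer + SYBR Green I, o/n RT dark; FI 485/535; norm. to artemisinin 0.29 uM and DMSO.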

Assay [3] can be described thus: qHTS for differential inhibitors of proliferation of Plasmodium falciparum line W2 (AID 1883).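 Also: parasites grown with compound for 72 h before lysis and staining.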 Also: potency is read from the fitted curve at half-maximal effect. The note with it: Potency: Plasmodium falciparum W2 proliferation inhibition.
Assay [4] is described as follows: qHTS for differential inhibitors of proliferation of Plasmodium falciparum line HB3 (AID 1886).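 Also: parasites grown with compound for 72 h before SYBR Green readout.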 Also: potency is read from the fitted curve at half-maximal effect. The settings on record: Potency: Plasmodium falciparum HB3 proliferation inhibition.
For assay [5], the target named is Ferritin light chain (Equus caballus) (UniProt P02791). The assay is described as follows: qHTS Validation Assay for Identification of Novel General Anesthetics (AID 2323). Also: series mostly up to about 77 µM. The method, boiled down: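 Competitive displacement of profluorescent 1-aminoanthracene (1-AMA, 50% saturated solution in PBS) from 10 uM horse-spleen apoferritin. Compounds incubated 10 min at room temperature; fluorescence read at 380 nm excitation/535 nm emission, normalized to free 1-AMA and complex, fitted with four-parameter Hill equation.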

The target of assay [6] is ATP-dependent DNA helicase Q1 (Homo sapiens) (UniProt P46063). The assay is described as follows: qHTS Validation Assay for Inhibitors of RecQ-Like Dna Helicase 1 (RECQ1) (AID 2353). Put shortly:
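RECQ1T1 50 nM; forked duplex (20 bp + 30-nt ss tails) 200 nM, ATP 2 mM final; pH 8.0, 2 mM MgCl2, 2.5 ug/ml poly(dI-dC); 15 min compound preincubation; discontinuous kinetic read over 2 h at RT.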

In assay [7] the target is RecQ-like DNA helicase BLM (Homo sapiens) (UniProt P54132). The assay is described as follows: qHTS Validation Assay for Inhibitors of Bloom's syndrome helicase (BLM) (AID 2364). The method, boiled down: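 Forked 20-bp duplex substrate (200 nM, TAMRA/BHQ-2) plus 2 mM ATP added after 15 min compound preincubation with 50 nM enzyme, pH 8.0, poly(dI-dC) 2.5 ug/ml. Strand separation followed by fluorescence (525/598 nm) over 2 h, normalized to enzyme-free and DMSO controls.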

Assay [8] can be described thus: Cytometric Cell-Based qHTS for Inhibitors of the mTORC1 Signaling Pathway in MEF (Tsc2-/-, p53-/-) Cells (AID 2660).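 Also: Tsc2 and p53 null MEFs carrying empty vector with compound for 24 h; percent of cells above a phospho-rpS6 to PI ratio cutoff in each well; series mostly up to about 38 µM.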 The method, boiled down:
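Cells are plated, treated with compound for 24 hrs at 37 degree Celsius, then fixed, blocked and immunostained for phospho-rpS6 Ser235/236. Propidium iodide counterstain follows. Per-well % positive cells is derived from the PI-normalized phospho-S6 signal.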

A short description of assay [9]: qHTS Assay for Modulators of Human Peripheral Myelin Protein 22 (PMP22) Expression/Activity (AID 1967; active = well fitted curve in the direction sought with a large enough effect in the signal ratio; the % refers to the signal ratio). The method, boiled down:
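MSC80 mouse Schwann cells stably carrying Pmp22 promoter–green click beetle luciferase plus EF-alpha–red luciferase control were dosed for 24h at 37 °C. Dual-colour luminescence was filter-overlap corrected; %Activity came from green/red ratio versus untreated cells.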

The nature of assay [10]: qHTS Assay for Identification of Small Molecule Inducers of Hypoxia Response (AID 2120; active = well fitted curve in the direction sought with a large enough effect in the signal ratio, with a control signal flat, not every such curve was filed as active; the % refers to the signal ratio). Put shortly: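 Read-out: CCF4 FRET emission ratio 460nm/530nm (excitation 405nm), converted to %Activity, with AC50 fitted across a compound titration. ME-180 cells carried an HRE-driven beta-lactamase reporter; compound exposure 17 h, 37 degrees C.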

The structures appear in SMILES notation. Several values for one entry are separate records, joined by “and”; a condition that tells them apart may be missing. Identical values can stand only once. Inconclusive results are not listed. Activity calls are given as the source filed them. Unless noted, calls follow the shape of the dose curve; as a rule, active = well fitted curve in the direction sought with a large enough effect; inconclusive = small, poorly fitted or top-dose-only effect, or another doubt; inactive = no such curve, though single readings can be large; an effect the other way counts as inactive or inconclusive.

Chain of Ferritin light chain (Equus caballus) (P02791 2-175 limits assumed): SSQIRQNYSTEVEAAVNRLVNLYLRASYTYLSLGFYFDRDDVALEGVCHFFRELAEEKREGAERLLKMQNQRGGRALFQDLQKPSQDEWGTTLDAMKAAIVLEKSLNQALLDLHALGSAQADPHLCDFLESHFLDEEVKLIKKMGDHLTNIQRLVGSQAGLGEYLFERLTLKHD
Chain of ATP-dependent DNA helicase Q1 (Homo sapiens) (P46063 whole entry, looked up): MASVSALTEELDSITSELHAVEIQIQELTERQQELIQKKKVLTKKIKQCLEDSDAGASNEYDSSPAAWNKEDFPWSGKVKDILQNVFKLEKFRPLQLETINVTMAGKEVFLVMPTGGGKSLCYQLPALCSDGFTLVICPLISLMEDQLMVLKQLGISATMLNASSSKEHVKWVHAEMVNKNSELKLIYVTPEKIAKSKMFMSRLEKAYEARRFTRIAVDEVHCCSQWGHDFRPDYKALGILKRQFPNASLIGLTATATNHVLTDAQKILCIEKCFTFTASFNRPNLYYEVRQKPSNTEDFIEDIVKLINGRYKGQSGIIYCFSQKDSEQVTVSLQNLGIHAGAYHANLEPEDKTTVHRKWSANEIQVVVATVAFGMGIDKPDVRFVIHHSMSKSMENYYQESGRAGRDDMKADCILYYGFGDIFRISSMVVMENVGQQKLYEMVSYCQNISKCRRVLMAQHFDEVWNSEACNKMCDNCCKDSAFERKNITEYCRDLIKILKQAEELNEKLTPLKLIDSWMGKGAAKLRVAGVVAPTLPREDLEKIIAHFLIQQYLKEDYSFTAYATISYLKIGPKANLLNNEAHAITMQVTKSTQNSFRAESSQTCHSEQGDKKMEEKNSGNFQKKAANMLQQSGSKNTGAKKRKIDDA
Chain of RecQ-like DNA helicase BLM (Homo sapiens) (P54132 whole entry, looked up): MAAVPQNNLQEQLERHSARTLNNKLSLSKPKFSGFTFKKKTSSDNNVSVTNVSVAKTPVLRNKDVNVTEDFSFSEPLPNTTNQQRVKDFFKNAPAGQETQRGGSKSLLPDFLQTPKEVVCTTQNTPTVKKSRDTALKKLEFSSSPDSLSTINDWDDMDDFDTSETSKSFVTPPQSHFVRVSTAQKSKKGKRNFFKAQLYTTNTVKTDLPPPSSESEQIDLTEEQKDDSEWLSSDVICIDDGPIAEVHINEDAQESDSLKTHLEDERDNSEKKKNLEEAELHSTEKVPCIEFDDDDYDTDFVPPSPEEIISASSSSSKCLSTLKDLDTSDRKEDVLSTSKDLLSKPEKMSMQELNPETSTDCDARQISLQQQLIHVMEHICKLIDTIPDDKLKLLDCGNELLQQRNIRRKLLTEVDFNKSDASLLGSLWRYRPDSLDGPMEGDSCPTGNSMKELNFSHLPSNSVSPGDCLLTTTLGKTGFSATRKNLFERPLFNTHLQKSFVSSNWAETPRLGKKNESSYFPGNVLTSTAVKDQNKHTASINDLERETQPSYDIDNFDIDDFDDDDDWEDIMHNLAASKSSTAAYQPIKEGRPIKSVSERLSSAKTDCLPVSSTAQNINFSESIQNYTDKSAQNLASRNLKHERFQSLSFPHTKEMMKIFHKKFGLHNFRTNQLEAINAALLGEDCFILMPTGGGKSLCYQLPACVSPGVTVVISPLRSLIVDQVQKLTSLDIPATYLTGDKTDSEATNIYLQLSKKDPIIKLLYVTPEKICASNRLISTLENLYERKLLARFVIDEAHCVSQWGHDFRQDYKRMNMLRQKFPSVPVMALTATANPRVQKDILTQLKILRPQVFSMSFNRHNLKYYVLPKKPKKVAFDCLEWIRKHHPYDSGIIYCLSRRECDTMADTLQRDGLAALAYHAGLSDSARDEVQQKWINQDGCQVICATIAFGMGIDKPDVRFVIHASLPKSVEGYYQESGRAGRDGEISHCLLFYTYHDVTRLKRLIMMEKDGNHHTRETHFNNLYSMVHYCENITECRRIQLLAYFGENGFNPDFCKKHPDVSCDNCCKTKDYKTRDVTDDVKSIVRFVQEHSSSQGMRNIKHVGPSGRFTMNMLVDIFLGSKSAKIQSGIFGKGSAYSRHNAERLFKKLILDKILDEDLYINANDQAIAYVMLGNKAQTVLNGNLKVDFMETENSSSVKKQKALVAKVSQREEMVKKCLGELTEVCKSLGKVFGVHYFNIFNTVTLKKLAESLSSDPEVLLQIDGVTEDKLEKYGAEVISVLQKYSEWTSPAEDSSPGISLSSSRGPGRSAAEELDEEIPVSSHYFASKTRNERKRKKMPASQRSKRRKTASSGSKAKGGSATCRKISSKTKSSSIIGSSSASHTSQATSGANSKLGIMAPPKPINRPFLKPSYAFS

Regarding `CC1=NS(=O)(=O)c2cc(Cl)ccc2N1`, the Potency result in assay [1], in assay [2], in assay [3], in assay [4], in assay [6] and in [7] was “inactive” in each case. Further, in assay [5], the compound was classed as inactive.
Turning to `O=c1[nH]c(=O)n([C@H]2C[C@H](O)[C@@H](CO)O2)cc1Br`, the Potency result in assay [1], in assay [2], in [3], in assay [4], in [6] and in [7] was “inactive” in each case. The compound was called inactive in [5] and in assay [8].
`Cc1ccc(=O)n(-c2ccccc2)c1`: the Potency result in assay [1], in assay [2], in assay [3], in assay [4] and in assay [6] was “inactive” throughout. Besides, the compound was classed as inactive in [5] and in assay [8].
On to `CCCCCN(CCCCC)C(=O)C(CCC(=O)O)NC(=O)c1ccc(Cl)c(Cl)c1` (configuration not stated), for which the Potency entry in [1], in assay [2], in [3], in [4] and in assay [6] was “inactive” each time. The compound was called inactive in assay [9] and in [8].
For the compound `C#CCN(C)CCCOc1ccc(Cl)cc1Cl`, the Potency result in assay [1], in assay [2], in assay [4], in assay [6] and in assay [7] was “inactive” throughout. In addition, in assay [3], the Potency is 11.2 µM (active). In addition, the outcome in assay [9] and in assay [8] was inactive.
On to `Nc1ncn([C@@H]2O[C@H](CO)[C@@H](O)[C@H]2O)c(=O)n1`, for which the Potency entry in assay [1], in assay [2], in assay [3], in assay [4] and in assay [6] was “inactive” each time. Also, the outcome in assay [5] was inactive.
For the compound `CCN(CC)CC(=O)Nc1c(C)cccc1C`, the Potency result in assay [1], in assay [2], in [4] and in assay [6] was “inactive” each time. Moreover, the Potency in [3] is 14.1 µM (active). Further, the call in assay [9] and in assay [8] was inactive.
For the compound `O=C1NCN(c2ccccc2)C12CCN(CCCC(c1ccc(F)cc1)c1ccc(F)cc1)CC2`, the Potency in assay [1] was 10 µM (active); in [2], 8.91 µM (active); in assay [3] it was 2.82 µM (active); in assay [4], 7.08 µM (active). Also, the compound was called inactive in [5]. Besides, the Potency entry in assay [6] was “inactive”.
With `CC(=O)OC(C)C[N+](C)(C)C` (configuration not stated), the Potency result in assay [1], in [2], in [3], in assay [4] and in [6] was “inactive” in each case. The call in [9] and in assay [5] was inactive.
As to `OCCN1CCN(CCCN2c3ccccc3C=Cc3ccccc32)CC1`, the Potency in assay [1] is 10 µM (active); in [2], 5.62 µM (active) and 7.94 µM (active); in [3] it was 2.51 µM (active) and 2.24 µM (active); in [4], 8.91 µM (active) and 12.6 µM (active). Further, in assay [5], the call was inactive. For the same compound, the Potency entry in assay [6] and in assay [7] was “inactive” each time.
`OC(CCN1CCCCC1)(c1ccccc1)C1CCCCC1` (configuration not stated): the Potency is 12.6 µM (active) in assay [1], 3.55 µM (active) in assay [2], 3.16 µM (active) in [3] and 11.2 µM (active) in assay [4]. Further, the outcome in assay [5] and in assay [8] was inactive. The Potency entry in [6] was “inactive”.
In the case of `CC(=O)OCC1=C(C(=O)O)N2C(=O)[C@@H](NC(=O)Cc3cccs3)[C@H]2SC1`, the Potency result in [1], in assay [2], in assay [3], in assay [4] and in assay [6] was “inactive” in each case. In addition, the result in assay [9], in [5] and in [8] was inactive.
On to `C[N+](C)(C)CCOC(N)=O`, for which the Potency entry in assay [1], in [2], in [3], in [4] and in assay [6] was “inactive” throughout.
For `CCCN(CCC)C(=O)C(CCC(=O)O)NC(=O)c1ccccc1` (configuration not stated), the Potency result in assay [1], in [2], in assay [3], in assay [4], in assay [6] and in assay [7] was “inactive” in each case. In addition, the result in assay [8] was inactive.
As for `O=C(O)CCCCCCCC(=O)O`, the Potency entry in [1], in assay [2], in assay [3], in [4], in assay [6] and in assay [7] was “inactive” in each case. Besides, in assay [8], the outcome was inactive.
Regarding `CN(C)CCN(Cc1cccs1)c1ccccn1`, the Potency result in assay [1], in [4], in assay [6] and in assay [7] was “inactive” in each case. Also, the Potency in assay [2] is 7.08 µM (active); in assay [3], 3.16 µM (active). Also, the outcome in assay [8] was inactive.
In the case of `CC1=C(C)C(=O)C(CCCCC#CCCCC#CCO)=C(C)C1=O`, the Potency in assay [1] is 14.1 µM (active); in assay [2], 10 µM (active); in assay [3], 3.55 µM (active); in assay [4], 8.91 µM (active). The Potency entry in assay [6] was “inactive”.
As to `CCO/C([O-])=N/c1c[n+](N2CCOCC2)no1`, the Potency entry in assay [1], in assay [2], in assay [3], in assay [4] and in [6] was “inactive” throughout. Besides, in assay [8], the compound was classed as inactive.
Turning to `N[C@@H](COP(=O)(O)O)C(=O)O`, the Potency result in assay [1], in assay [2], in [4] and in [6] was “inactive” each time. Moreover, the compound was classed as inactive in assay [9] and in [8].
As to `CCNC(=O)N1CCN(CCCC(c2ccc(F)cc2)c2ccc(F)cc2)CC1`, the Potency in assay [1] is 2.51 µM (active); in assay [2] it was 3.16 µM (active); in assay [3] it was 0.282 µM (active); in assay [4], 1.12 µM (active). For the same compound, the outcome in [5] and in [8] was inactive. Also, the Potency result in [6] was “inactive”.
For `NC(Cc1ccc(Cl)cc1)C(=O)O` (configuration not stated), the Potency entry in assay [1], in assay [2], in [3], in assay [4] and in [6] was “inactive” in each case. In [8], the call was inactive.
For the compound `COCC(=O)O[C@]1(CCN(C)CCCc2nc3ccccc3[nH]2)CCc2cc(F)ccc2[C@@H]1C(C)C`, the Potency was 8.91 µM (active) in [1], 1.26 µM (active) in assay [2], 0.501 µM (active) in assay [3] and 5.01 µM (active) in assay [4]. Moreover, the Potency result in assay [6] and in [7] was “inactive” each time.
Take `O=C(O)CN(CCN(CC(=O)O)CC(=O)O)CCN(CC(=O)O)CC(=O)O`: the Potency entry in [1], in [2], in assay [3], in assay [4] and in assay [6] was “inactive” in each case. Further, the outcome in [5] and in assay [8] was inactive.
In the case of `CN=C(NC#N)NCCSCc1nc[nH]c1C`, the Potency result in assay [1], in assay [2], in assay [4], in [6] and in assay [7] was “inactive” throughout. Further, the outcome in [10], in assay [5] and in assay [8] was inactive.
